Source: PubChem BioAssay AID588334 (Broad Institute, 2011)
Out of some 300,000 compounds screened, about 2,300 (0.77%) were called active.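 The calls were made as follows: active = mean activation of at least 80% with every replicate also reaching 80%; inconclusive = mean reaches 80% but some replicate falls short; inactive = the rest.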 Shown is part of a subset that was picked to be rich in actives. Where a SMILES comes first, the peptide text is derived from it. [ ]: non-standard residue; d: D form. ξ: configuration not given here. Ac5c = NC1(C(=O)O)CCCC1; ξS = NC(CO)C(=O)O

Experiment: activators of MITF-driven TRPM1 promoter reporter, primary screen, cell-based, SK-MEL-5, luciferase, single point (AID 588334);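 also: 0% = neutral control wells and 100% = parthenolide positive control wells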
Details: SK-MEL-5 TRPM1-promoter luciferase, 24 h; at 12.5 µM; hits give high values; % of positive control, neutral wells = 0

SMILES	activation
CC(C)c1ccc(NC(=O)Cn2ncc3ccccc32)cc1	93% (active)
COC(=O)C1C(=O)c2c([nH]c(C(=O)OCCSC)c2C)CC1C (configuration not stated)	92.2% (active)
O=C(Nc1ccc(Cl)cc1)/C(=C1\CCCN1)[N+](=O)[O-]	88.7% (active)
COc1ccc2sc(-c3ccc(N(C)C)cc3)c(C#CCO)c2c1	51.4% (inactive)
CCCn1nnc2sc3c(c2c1=O)CCC(C)C3 (configuration not stated)	99.2% (active)
C=CC[C@H](CC(=O)N(CCO)Cc1ccccc1)C(=O)N[C@@H](COC(=O)[C@@H](CC=C)Cc1ccc(F)cc1)Cc1ccccc1	8.2% (inactive)
O=C(Nc1cccc(F)c1)NC1CCCc2ccccc21 (configuration not stated)	11.6% (inactive)
Cc1ccc(N/C=C/C(=O)c2ccccc2)cc1C	-1.56% (inactive)
Cc1cc(CN(C)C(=O)c2cc(COc3ccc(C)c(C)c3)on2)n[nH]1	11.7% (inactive)
CCCN1CCN(C(=O)Cn2ncc3ccccc32)CC1	-0.935% (inactive)
CCCCN(C(=O)c1cccc(N2C(=O)c3ccccc3C2=O)c1)c1c(N)n(CCCC)c(=O)[nH]c1=O	-1.35% (inactive)
Cc1cccc(N2O[C@H]3C=CC2CCCC3)n1	63.6% (inactive)
Cc1ccc(C(=O)Oc2coc(CSc3nnc(NC(=O)c4cccs4)s3)cc2=O)cc1C	0.796% (inactive)
Cc1sc(NC(=O)c2ccc3ncsc3c2)c(C(N)=O)c1C	103% (active)
C=CCn1c(=O)n(C)c2c(=O)n(C)c(=O)n(C)c21	-2.68% (inactive)
CCCOc1ccc(C(=O)NCCc2ccccc2)cc1	-2.06% (inactive)
O=C(Nc1ccc(Cl)cn1)c1ccc2c(c1)OCCO2	5.88% (inactive)
COc1cc(OC)c(C(=O)NNC(=O)c2ccccc2-n2cccc2)cc1OC	7.14% (inactive)
CC[C@]12c3[nH]c4ccc(Cl)cc4c3CCN1C(=O)[C@@H](CC(=O)NCCCOC)C[C@@H]2C(=O)N1CCN(C(=O)C2CC2)CC1	-3.13% (inactive)
COc1ccc(NC(=S)N2N=CCC2c2ccccc2)cc1 (configuration not stated)	90.9% (active)
Cc1cc(NC(=O)c2cc3ccccc3o2)no1	-6.37% (inactive)
Cn1c(N)cc(=O)n(C)c1=S	-8.41% (inactive)
Oc1cccc(/C=N/Nc2ccc(Cl)nn2)c1O	-6.43% (inactive)

SMILES	activation
COc1ccc(C(=S)Nc2ccccc2)cc1	33.5% (inactive)
O=c1c(Cl)c(NC2CC2)cnn1-c1ccccc1	6.24% (inactive)
CCc1ccc(NC(=O)Cn2nnc(C(=O)NCc3ccc4c(c3)OCO4)c2N)cc1	-0.586% (inactive)
CS(=O)(=O)N1CCN(c2cccc(Cl)n2)CC1	-7.99% (inactive)
COc1ccc(N=C(C)c2sc3ccccc3c2O)cc1	123% (active)
O=C(Nc1ccc2ccccc2c1[N+](=O)[O-])c1ccccc1	37.5% (inactive)
COc1cc(/C=C2\Oc3ccc(C#Cc4ccc(O)cc4)cc3C2=O)cc(OC)c1	-73.4% (inactive)
COc1ccc(Cn2cc(CN3CCS(=O)(=O)N(Cc4ccc(-c5cccc(Cl)c5)cc4)C(C)C3=O)nn2)cc1 (configuration not stated)	0.982% (inactive)
CCCN(C(=O)CSc1nnc(N)s1)c1c(N)n(Cc2ccccc2)c(=O)[nH]c1=O	-11.7% (inactive)
CCOC(=O)c1ccccc1OC(=O)Oc1ccccc1C(=O)OCC	-22.1% (inactive)
COC[C@@H]1NS(=O)(=O)c2ccc(Br)cc2O[C@H]1c1ccccc1	7.36% (inactive)
O=C(NCCC1=CCCCC1)c1ccc(-n2cncn2)cc1	83.6% (active)
O=C(Nc1cccc(S(=O)(=O)N2CCOCC2)c1)C12CC3CC(CC(C3)C1)C2	12.4% (inactive)
CC(=O)c1cnc(-c2ccccc2)s1	13.4% (inactive)
C/C(CC(=O)Nc1cccc(F)c1)=N\NC(=O)C(=O)NC1CCCCC1	-5.94% (inactive)
CC(C)CNC(=O)c1cc(-c2ccc(Br)cc2)on1	124% (active)
Cc1ccc(OCc2cc(C(=O)N(C)CCn3ccnc3C)no2)cc1C	11% (inactive)
COc1ccccc1N(CC(=O)Nc1c(C)n(C)n(-c2ccccc2)c1=O)S(=O)(=O)c1ccccc1	-1.77% (inactive)
Nc1ccc(-c2nnc(-c3ccc(-c4ccccc4)cc3)o2)cc1	89.1% (active)
COc1cc(OC)cc(-c2sc3ccc(OC)cc3c2-c2ccc3cc[nH]c3c2)c1	7.42% (inactive)
CCC(CO)Oc1cc(NCc2ccccc2)c2ncn(C3CCCC3)c2c1 (configuration not stated)	9.77% (inactive)
COC(=O)CCC(=O)N1CCCC(CO)(Cc2ccccc2)C1 (configuration not stated)	94.6% (active)
CC(=O)Nc1ccc(NC(=O)COC(=O)C2CCC(C(C)(C)C)CC2)cc1 (configuration not stated)	-0.038% (inactive)

SMILES	activation
COc1cc(OC)cc(-c2c(C#Cc3ccsc3)c3cc(-c4ccc(SC)cc4)ccc3n2C)c1	6.54% (inactive)
O=C(NCc1cccnc1)C(=O)Nc1nc(-c2ccccc2)cs1	54.4% (inactive)
c1ccc(-c2nnc(SCc3nc4ccccc4[nH]3)o2)cc1	-11.4% (inactive)
COc1ccc2[nH]c3c(c2c1)CCN1C(=O)C(CC(=O)NCc2cccc(C(F)(F)F)c2)C[C@H](C(=O)N2CCOCC2)[C@@]31C (some centres not stated)	2.71% (inactive)
CC(=C/c1ccccc1)/C=N/NC(=O)c1cc(C)oc1C	25.1% (inactive)
Cc1occc1C(=O)Nc1nnc(C2CCCCC2)s1	91.3% (active)
CCOC(=O)C(CO)NC(=O)C1(NC(C)=O)CCCC1 (configuration not stated) (Ac-[Ac5c]-[ξS]-OEt)	14.3% (inactive)
CCOC(=O)C1=CN(Cc2ccc(Br)cc2)S(=O)(=O)N(C)C1C (configuration not stated)	-0.639% (inactive)
Cc1ccc(-c2cc(C(=O)N3CCc4ccccc4C3)no2)cc1	-5% (inactive)
CN(CCc1ccccc1)C(=O)c1cccc(NC(=O)Cc2cccc(NC(=O)C3CCCN(C(=O)C4CCC4)C3)c2)c1 (configuration not stated)	-9.62% (inactive)
COc1ccc(CCNC(=O)c2ccccc2OCc2ccccc2)cc1	-7.11% (inactive)
Cc1cc(NC(=O)c2ccc(F)cc2)ccc1NC(=O)c1ccco1	10.4% (inactive)
O=C(OCCOc1ccccc1Cl)c1cc(S(=O)(=O)N2CCCCC2)ccc1N1CCOCC1	-10.6% (inactive)
CC(C)C[C@H]1CN([C@@H](CC(C)C)CN2CCC[C@@H]2CN2C(=O)C(=O)NC[C@@H]2Cc2ccccc2)C(=O)C(=O)N1CCc1ccccc1	2.67% (inactive)
Cc1ccc(NC(=S)Nc2ncccc2C)c(C)c1	92.2% (active)
COc1cc(O)c2c(=O)c3c(O)c(O)ccc3oc2c1OC	2.79% (inactive)
CC(=O)OC1CCC2(C)C(=CCC3C4CC(=O)N(O)C(=O)C4(C)CCC32)C1 (configuration not stated)	-5.88% (inactive)
COC(=O)Cc1c(C)c2ccc(OCC(=O)NCc3ccc4c(c3)OCO4)cc2oc1=O	-3.93% (inactive)
O=C(NC1CCCCC1)c1ccc(-c2ccc(Cl)cc2)o1	111% (active)
Cc1ccc(NC(=O)C(=O)NCc2ccco2)c(C)c1	72.2% (inactive)
CC(C)N(C(=O)[C@H]1C[C@H](CC(=O)NCCC2=CCCCC2)C(=O)N2CCc3c([nH]c4cc(CCC(=O)N(C)C)ccc34)[C@]12C)C(C)C	10.3% (inactive)
Cc1cccc(C)c1NC(=O)CNC(=O)c1ccc2c(c1)OCCO2	4.28% (inactive)
O=C(CC1SCCNC1=O)Nc1ccc(Cl)cc1 (configuration not stated)	26.1% (inactive)

SMILES	activation
O=c1c2ccccc2c(-c2ccc(F)cc2)nn1-c1ccc(C(F)(F)F)cc1	-11.9% (inactive)
O=C(Nc1ccc(S(=O)(=O)N2CCOCC2)cc1)C1CCN(S(=O)(=O)c2ccc(Cl)cc2)CC1	-12.4% (inactive)
S=C(c1ccc(-c2ccccc2)o1)N1CCCCC1	99.8% (active)
N#CC(=C1CCCC1)c1nc(-c2ccc(Cl)cc2)cs1	91.3% (active)
c1ccc(CCc2nc(-c3ccncc3)no2)cc1	57.8% (inactive)
CN(c1ccc(C(=O)NCCC2=CCCCC2)cc1)S(C)(=O)=O	45.6% (inactive)
CCCCNCCS(=O)(=O)NCc1ccccc1	11.7% (inactive)
COc1ccc(CNC(=O)C[C@H]2C[C@H](C(=O)N3CCOCC3)[C@@]3(CCC4CCCC4)c4[nH]c5ccc(Cl)cc5c4CCN3C2=O)cc1OC	-70.8% (inactive)
Cc1ccc(S(=O)(=O)N2CCN(C(=O)CN3C(=O)NC(C)(c4ccc(Cl)cc4)C3=O)CC2)c(C)c1 (configuration not stated)	3.72% (inactive)
COc1cccc(C=CC(=O)C=CC=Cc2ccccc2)c1	-4.72% (inactive)
CC(=O)c1sc(NC(=O)CCCOc2ccccc2C)nc1C	-1.04% (inactive)
Cc1noc(C)c1CCC(=O)N1CCCC(CO)(Cc2ccccc2)C1 (configuration not stated)	67.5% (inactive)
COc1cc2c(cc1CNC[C@H]1O[C@@H](n3cnc(C(N)=O)n3)[C@H](O)[C@@H]1O)OCO2	-7.21% (inactive)
COCCCNC(=S)NC(=O)c1ccccc1	17.9% (inactive)
COc1ccc(C2=Nn3c(nnc3-c3ccccc3OC)SC2)cc1OC1CCCC1	-62.2% (inactive)
COc1cccc(-c2noc(C3CCCN(C(=O)c4ccc(F)cc4)C3)n2)c1 (configuration not stated)	-11.5% (inactive)
CC(C)(C)OC(=O)N1CCC(C(=O)Nc2cccc(C(=O)NCCc3ccccc3)c2)CC1	0.242% (inactive)
NC1=NOC(=O)C1C1CCCCC1 (configuration not stated)	-0.578% (inactive)
Cc1ccc(-c2nc(-c3ccncc3)no2)c(C)c1	70.8% (inactive)
O=C(CCc1ccccc1)Nc1cccc(-c2nnc(-c3ccco3)o2)c1	10.8% (inactive)
CN(CCc1ccccc1)C(=O)c1cccc(NC(=O)Cc2cccc(NC(=O)C3CCCN(C(=O)CCc4ccccc4)C3)c2)c1 (configuration not stated)	-13.3% (inactive)
COc1ccccc1-c1nnc2n1N=C(c1ccc(OC(F)F)c(OCC3CC3)c1)CS2	3.16% (inactive)
COC(=O)Cc1[nH]n(-c2nc3ccccc3s2)c(=O)c1C(C)=Nc1ccc(OC)cc1	-94.9% (inactive)
